Only some compounds are listed: those with a hit (about 11% of all), similar ones and a draw of the others.
PNC inhibitor: perinucleolar compartment assembly inhibition; activity change (PNC), negative = inhibition, % at 10 µM; AID 2417; PC3M PTB-GFP, PNC prevalence imaging, 16 h; stronger effect = lower value; 140,000 compounds, 3.1% hits;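 active = readout at or below -70, meaning at least 70% loss of cells showing the perinucleolar compartment, a nuclear body marking cancer cells; inconclusive = readout between -30 and a set limit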;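 also: plate controls were DMSO wells for no effect and camptothecin positive control wells for full effect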
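Read-out is percentage of cells bearing a perinucleolar compartment, from automated 20x imaging of fixed, Hoechst-stained PC3M PTB-GFP cells. Cells were seeded 4 h, then exposed 16 h to compound (23 nl of library stock) in duplicate plates.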
HPGD inh: inhibitors of human 15-hydroxyprostaglandin dehydrogenase (HPGD); P15428; purified HPGD, NADH fluorescence kinetic, PGE2 substrate; Potency, µM, for inactives: at the top dose activity change, negative = inhibition, usual class: inhibitors; 150,000 compounds, 4.3% hits; AID 894; also: potency is read from the fitted curve at half-maximal effect
Target sequence (P15428 whole entry, looked up): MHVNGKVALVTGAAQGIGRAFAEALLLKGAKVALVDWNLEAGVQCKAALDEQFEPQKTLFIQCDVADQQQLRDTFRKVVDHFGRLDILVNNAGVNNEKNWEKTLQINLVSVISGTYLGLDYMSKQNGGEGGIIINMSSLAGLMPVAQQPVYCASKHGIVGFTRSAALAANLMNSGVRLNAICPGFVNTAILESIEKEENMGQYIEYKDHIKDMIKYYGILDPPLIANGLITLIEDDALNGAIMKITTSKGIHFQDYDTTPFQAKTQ
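NADH formation kinetics: reaction with 30 uM PGE2 and 1 mM NAD+ (final), 20 nM enzyme, Tris-HCl pH 8 with Tween 20, after 15 min compound preincubation at room temperature. Fluorescence change, last versus first of five reads.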
ALDH1A1 block: blocks purified human ALDH1A1 activity; P00352; Purified ALDH1A1, NADH fluorescence, propionaldehyde substrate; Potency, µM (series often up to 75.3 µM), for the others: top-dose activity, negative = inhibition, hits mostly inhibitors; 220,000 compounds, 7.3% hits; AID 1030;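 also: potency is read from the fitted curve at half-maximal effect; plate controls were no enzyme wells and a reference inhibitor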
JMJD2E inh: blocks human JMJD2E demethylase activity; B2RXH2; 230,000 compounds, 1.6% hits; AID 2147; JMJD2E catalytic domain, FDH-coupled NADH fluorescence (FDH is formaldehyde dehydrogenase); Potency, µM (top dose mostly 57.1 µM), inactives show top-dose activity change, negative = inhibition, usual class: inhibitors;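 also: potency is read from the fitted curve at half-maximal effect; 0% = wells with enzyme and -100% = buffer wells without enzyme; nearly all actives have a fitted effect of over 50% in size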
Target sequence (B2RXH2 1-337 limits assumed): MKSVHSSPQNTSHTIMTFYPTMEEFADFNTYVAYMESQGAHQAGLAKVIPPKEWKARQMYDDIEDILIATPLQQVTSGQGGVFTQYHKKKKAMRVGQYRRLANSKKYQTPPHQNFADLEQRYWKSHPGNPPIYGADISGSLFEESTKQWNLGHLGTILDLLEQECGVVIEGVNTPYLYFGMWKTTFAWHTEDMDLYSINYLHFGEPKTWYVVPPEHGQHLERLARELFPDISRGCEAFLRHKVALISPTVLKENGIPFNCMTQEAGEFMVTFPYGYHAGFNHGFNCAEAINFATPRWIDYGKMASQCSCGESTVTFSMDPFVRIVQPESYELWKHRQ
Starred values were filed as active, the others as inactive; u = inconclusive; x = not tested or not shown; ! = a repeat was not active; [ ] = another dose, or the depositor's remark. Unless noted, calls follow the shape of the dose curve; as a rule, active = well fitted inhibition curve with a large enough effect (not every such curve was filed as active); inconclusive = small, poorly fitted or top-dose-only effect, or another doubt; inactive = no such curve, though single readings can be large or run the other way. Unless noted, % is scaled to controls: 0 for no effect and ±100 for the full control effect.

SMILES | PNC inhibitor | HPGD inh | ALDH1A1 block | JMJD2E inh
Cc1cc[n+](-c2nc([O-])sc2/C=N/Nc2ccc([N+](=O)[O-])cc2)cc1 | 24 | -16% | 14µM* | -10%
C/C=C/c1ccc(OCCCCOc2c(OC)cccc2OC)c(OC)c1 | 43 | u | -8% | 6%
COCCNS(=O)(=O)c1ccc(-c2ccc(C)cc2)cc1 | -18 | u | u | -8%
Cc1cc(/C=C2\SC(=Nc3ccccc3)NC2=O)c(C)n1-c1ccc(S(N)(=O)=O)cc1 | -30 | -18% | 28µM* | u
CC(NC(=O)c1nn(C)c(=O)c2ccccc12)c1ccccc1 (stereo unspecified) | 39 | -10% | 16µM* | 3%
COc1ccc(C2C(=O)N(C3CCCCC3)CC(=O)N2CCc2ccccc2)cc1OC (stereo unspecified) | 0 | x | -12% | -2%
O=S(=O)(NCC(c1ccccc1)N1CCNCC1)c1ccc(Cl)cc1 (stereo unspecified) | -19 | -18% | 8.9µM* | 17%
CC(NC(=O)C1CCN(S(=O)(=O)c2cc([N+](=O)[O-])ccc2Cl)CC1)c1ccccc1 (stereo unspecified) | -16 | -6% | u | 10%
CCC(C(=O)NCCN1CCN(C)CC1)n1c(C)c2cnn(-c3ccccc3)c(=O)c2c1C (stereo unspecified) | 24 | -14% | 22µM* | -15%
c1ccc(-c2csc3nnc(SCc4ccc5c(c4)OCO5)n23)cc1 | 21 | 22µM* | u | -19%
O=C(CCSc1ccccc1)NC1CCCC1 | 17 | 14µM* | -4% | -6%
CCOC(=O)CCCCC(=O)c1[nH]c(=O)[nH]c1CSCCO | -6 | -11% | -14% | 6%
NC(=O)COC(=O)c1ccc(NS(=O)(=O)c2ccc3c(c2)OCCO3)cc1 | x | x | x | 2%
Nc1ncnc2c1ncn2[C@@H]1O[C@H](COP(=O)(O)OP(=O)(O)OC[C@H]2OC(O)[C@H](O)[C@@H]2O)[C@@H](O)[C@H]1O (stereo partly specified) | x | x | -5% | x
COc1ccc(NC(=O)/C(C#N)=C\c2cc(C)n(-c3ccc4c(c3)OCO4)c2C)cc1 | -124* | -16% | -3% | -10%
COc1ccccc1-n1c(CNC(=O)COc2ccccc2)n[nH]c1=S | 1 | u | 2.2µM* | -8%
O=Cc1cn(-c2ccccc2)nc1-c1cccnc1 | x | x | 3% | -18%
Cc1cc(F)ccc1NCC(=O)Nc1ccccc1Br | 3 | x | 28µM* | -3%
CC(C)c1ccc(SCc2noc(C(=O)NCC3CCCO3)c2C(=O)O)cc1 (stereo unspecified) | 34 | 7.9µM* | u | 3%
N#CCCN1CCN(C(=S)c2ccc(-c3cccc(Cl)c3)o2)CC1 | -19 | 28µM* | 11µM* | -16%
CC(=O)Nc1ccc(C(=O)CSc2nnnn2C2CCCC2)cc1 | x | x | 16µM* | 10%
N/C(CSc1ccc(Cl)cc1)=N\NC(=O)c1ccncc1 | x | x | 0% | -1%
O=C(NCc1ccco1)Nc1cccs1 | u | -9% | 28µM* | -5%
CCN1/C(=C/C=C/c2oc3ccc(-c4ccccc4)cc3[n+]2CC)Oc2ccc(-c3ccccc3)cc21 | x | x | u | 7.9µM*
Cc1ccc(S(=O)(=O)NC(C(=O)Oc2ccc3c(C)c(Cl)c(=O)oc3c2)c2ccccc2)cc1 (stereo unspecified) | -111* | u | u | u
SMILES | PNC inhibitor | HPGD inh | ALDH1A1 block | JMJD2E inh
O=C(c1ccco1)N(Cc1ccc([N+](=O)[O-])cc1)c1ccc(Br)cc1 | 107 | -9% | u | -1%
O=C(NCc1ccccn1)c1cccc(NS(=O)(=O)c2cccc(F)c2)c1 | u | -16% | 14µM* | 4%
CC(C)(C)SCCNC(=O)/C=C/c1ccc([N+](=O)[O-])cc1 | u | -11% | u | 5%
COc1ccc(CNC(=O)Cn2cc([N+](=O)[O-])nc2C)cc1 | -86* | -5% | 14% | 0%
CSc1nsc(SC)c1C(=O)NCCNS(=O)(=O)c1ccc(C)cc1 | u | 20µM* | 25µM* | u
O=C(Nc1nccs1)c1cc(-c2ccccc2)nc2ccccc12 | 54 | 18µM* | -7% | -9%
O=C1CCCN1Cc1ncnn1-c1ccccc1 | -100* | -3% | 7% | 6%
CC(C)=NOc1nc(N(C)C)nc(N2CCOCC2)n1 | x | x | x | 1%
CCOC(=O)C1=NN(C(=O)Cc2ccccc2)C(O)(c2ccc(Cl)cc2)C1 (stereo unspecified) | -3 | -18% | u | 4%
O=C(NCCCN1CCCC1=O)c1ccc(Cl)c(Cl)c1 | x | x | 1% | 1%
COc1cccc2c1C(=O)c1c(O)c3c(c(O)c1C2=O)C[C@@](O)(C(C)=O)C[C@@H]3O[C@H]1C[C@H](N)[C@H](O)[C@H](C)O1 | -115* | -15% | u | 35µM*!
COc1cc(-c2nnc(CSc3nnc(Nc4ccc(Oc5ccccc5)cc4)s3)o2)cc(OC)c1OC | 3 | -13% | u | -1%
O=C(c1ccc(-n2cccc2)cc1)N1CCN(Cc2ccccc2)CC1 | 24 | -12% | -10% | 5%
O=C(O/N=C1/CCSc2ccccc21)c1ccccc1 | 32 | 18µM* | 19µM* | -17%
CC(Sc1nnc2ccccn12)C(=O)Nc1ncc(Cl)cc1Cl (stereo unspecified) | u | -10% | 4% | -5%
N#Cc1cccc(C#N)c1Oc1ccc(S(=O)(=O)Nc2ccc(Cl)cc2)cc1 | x | x | x | -11%
CC1CCCC2(C1)NC(=S)N(c1ccccc1)N2 (stereo unspecified) | u | -6% | u | u
CS(=O)(=O)c1ccc(C(=O)NC2CCCc3ccccc32)cc1 (stereo unspecified) | x | x | -6% | -3%
CCN(C(=O)Cc1c(C(=O)O)[nH]c2ccccc12)c1ccc(OC)cc1 | x | x | u | -28%
Cc1nc(SCc2cccc(F)c2)[nH]c(=O)c1C#N | 4 | x | -11% | 28µM*
Cc1nc(C(C)NC(=O)CCc2nnc(-c3ccsc3)o2)cs1 (stereo unspecified) | x | x | 1% | -10%
CCOc1ccc(NS(=O)(=O)c2ccc(NC(C)=O)c(OC)c2)cc1 | 30 | -1% | 5µM* | 12%
O=Nc1ccc2oc(=O)ccc2c1 | x | 16µM* | 0.13µM* | -6%
C=CCSc1nc2c(c(=O)[nH]c(=O)n2C)n1Cc1ccc(C)cc1 | u | 25µM* | -11% | -2%
CCc1nc(N)c(C#N)c(-c2cccc3ccccc23)c1C | -100* | -24% | 8% | u
Cc1ccc(/C=C/C(=O)NCCc2c[nH]c3ccccc23)o1 | x | x | 14µM* | -6%
CCOc1ccc(NC(=O)Cn2c(=O)oc3ccccc32)cc1 | -15 | 10µM* | -8% | -6%
